{"source": "PubChem BioAssay (NCI)", "note": "Compounds without any hit were thinned out: in the full panel of roughly 83,000, 20% have a hit.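 Cell lines were cultured in 96-well plates, exposed to a single compound concentration, and assessed for percent growth 48 hours later.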 Activity calls are given as the source filed them.", "data": [{"system": "PC-3 prostate", "assay": "NCI-60 one-dose screen, 48 h (100 = growth as untreated, 0 = no growth, -100 = all killed)", "conditions": "10 µM unless noted", "procedure": "Growth inhibition of the PC-3 human tumor cell line is measured as a screen for anti-cancer activity. Cells are grown in 96 well plates and exposed to the test compound for 48 hours. Compounds are tested at a single concentration, which is 10^-5 M for most compounds. The reported endpoint is percent growth (GI% or GIPRCNT), where numbers from 0 - 100% represent growth inhibition, and numbers from -100% - 0 represent cell death. For example, a value of 40 represents 60% growth inhibition. A value of 0 means no net growth occurred over the course of the experiment. A value of -40 indicates 40% of cells at the beginning of the experiment died by the end of the experiment. A value of -100 means all cells are dead at the end of the experiment.\nNCI-60 Human Tumor Cell Lines Screen was performed using the standard one-dose NCI protocol, which is described in more detail at https://dtp.cancer.gov/discovery_development/nci-60/default.htm.\nCompounds with GIPRCNT values below 10 were considered active. Activity score was based on GIPRCNT using the following formula: […]\nScore is 0 for GIPRCNT values of 100 or above, 50 for GIPRCNT values of 0, and 100 for GIPRCNT values of -100.", "values": [{"smiles": "CCSc1ccc(C2C(Br)C(=O)N2c2cc(OC)c(OC)c(OC)c2)cc1", "note": "(stereo not given)", "growth": "20% (inactive)"}, {"smiles": "CCOC(=O)c1c(C)nc2c(c1N)CC(=O)N2CCc1ccccc1", "growth": "17.3% (inactive)"}, {"smiles": "OCCNc1nc(NCCO)nc(Nc2ccc(C3=NN(c4ccc(Cl)cc4)C(c4ccc(Cl)cc4)C3)cc2)n1", "note": "(stereo not given)", "growth": "32.8% (inactive)"}, {"smiles": "CCOC(=O)c1sc(/N=C2\\NC(=O)/C(=C/c3ccc(N4CCN(C)CC4)cc3)S2)nc1C", "growth": "102% (inactive)"}, {"smiles": "COc1ccc(NC(=O)Nc2ccc(Nc3nc(C)cc(Nc4ccc(C)cc4)n3)cc2)cc1", "growth": "-93.3% (active)"}, {"smiles": "C#C[C@@]1(O)[C@@H](CO)O[C@@H](n2cc(Cl)c3c(N)ccnc32)[C@@H]1O", "growth": "36.7% (inactive)"}, {"smiles": "CCCCCCCCCCCCCC1=NCC[N+]1(CCO)Cc1ccccc1", "note": "(stereo not given)", "growth": "-88.4% (active)"}, {"smiles": "Nc1ccc(C2=NN(C(=O)c3cc(-c4ccc(Cl)cc4)nc4ccccc34)C(c3ccc(Cl)cc3)C2)cc1", "note": "(stereo not given)", "growth": "23.3% (inactive)"}, {"smiles": "O=C(CSC(=S)N1CCCCC1)Nc1ccccc1", "growth": "92.6% (inactive)"}, {"smiles": "COc1ccc(-c2[nH]c3ccccc3c2C=C(C#N)C#N)cc1", "growth": "19.1% (inactive)"}, {"smiles": "CCc1ccc(OCc2ccccc2C(=O)Nc2ccc3nc(C)cc(N)c3c2)cc1", "growth": "-88.1% (active)"}, {"smiles": "CCOCc1nc2ccccc2c(=O)[nH]1", "growth": "95.2% (inactive)"}, {"smiles": "O=c1[nH]nc(-c2ccc(Br)cc2)c2sc(NC(=S)Nc3ccc(Cl)cc3)nc12", "growth": "96.6% (inactive)"}, {"smiles": "COc1cc2c(Nc3ccc(NC(=O)Nc4ccc(Cl)c(C(F)(F)F)c4)c(Cl)c3)ncnc2cc1OCCCN1CCN(C)CC1", "growth": "-25.3% (active)"}, {"smiles": "S=C(Nc1ccc(Cl)cc1)c1ccccn1", "growth": "85.6% (inactive)"}, {"smiles": "Cc1nnc(/N=C2\\NC(=O)/C(=C/c3ccsc3)S2)s1", "growth": "89.6% (inactive)"}, {"smiles": "Cc1ccc2nc3nc4ccc[nH]c4cc3c2c1", "growth": "87.5% (inactive)"}, {"smiles": "N#CC1C(c2ccc(Cl)cc2)=Nc2c(c(-c3ccccc3)nn2-c2ccccc2)C12C(=O)Nc1ccc(Cl)cc12", "note": "(stereo not given)", "growth": "11.8% (inactive)"}, {"smiles": "O=C1CCC23OC(c4ccccc4N12)C(O)C(O)C3O", "note": "(stereo not given)", "growth": "95.6% (inactive)"}, {"smiles": "COc1cc(NCC(=O)Nc2cc(Nc3ccc(C)cc3)ncn2)c(Cl)c(OC)c1Cl", "growth": "69.1% (inactive)"}, {"smiles": "CC1(c2ccccc2Cl)NC(=O)NC1=O", "note": "(stereo not given)", "growth": "91.2% (inactive)"}, {"smiles": "C/C(=N\\NC(=O)c1ccncc1)c1ccc(N)cc1", "growth": "85.8% (inactive)"}, {"smiles": "CC1CCN(CCCCCOc2ccc3oc4ccccc4c(=O)c3c2)CC1", "growth": "80.8% (inactive)"}, {"smiles": "CCCCCOC(=O)c1ccccc1O", "growth": "86.9% (inactive)"}, {"smiles": "Cc1ccc(C(=O)O)o1", "growth": "90.2% (inactive)"}, {"smiles": "CN1CCN(S(=O)(=O)O[C@@H]2C(=O)N(c3cc4c5ccccc5ccc4c4ccccc34)[C@H]2c2ccc(F)cn2)CC1", "growth": "63.9% (inactive)"}, {"smiles": "CC1CCN(CCCCCOc2ccc3oc4cc(Cl)ccc4c(=O)c3c2)CC1", "growth": "64.3% (inactive)"}, {"smiles": "CCCn1c(N)c(C(N)=O)sc1=S", "growth": "96% (inactive)"}, {"smiles": "COc1ccc(-n2nc(C(=O)NCC(=O)O)nc2-c2ccccc2)cc1", "growth": "103% (inactive)"}, {"smiles": "COc1ccc(C(=O)c2cc(F)c(F)c(OC)c2F)cc1OC(=O)CCl", "growth": "38.4% (inactive)"}, {"smiles": "Cc1nc2sc(C(=O)Nc3ccccc3Cl)c(N)c2cc1C(C)O", "note": "(stereo not given)", "growth": "83.5% (inactive)"}, {"smiles": "Nc1c(C(=O)Nc2ccccn2)sc2nc3c(cc12)CCCCC3", "growth": "31.4% (inactive)"}, {"smiles": "COc1ccc(C(=O)c2cc(OC)c(OC)c(OC)c2)cc1OC(=O)CCl", "growth": "17% (inactive)"}, {"smiles": "COC(=O)/C=C1\\SC(=Nc2cccc(OC)c2)N(CCc2c[nH]c3ccccc23)C1=O", "growth": "40.1% (inactive)"}, {"smiles": "COc1cc2c(cc1OCCCOc1cc3c(cc1OC)C(=O)N1CC(F)(F)C[C@H]1C=N3)N=C[C@@H]1CC(F)(F)CN1C2=O", "growth": "3.21% (active)"}, {"smiles": "C=CCn1c(SCC(=O)Nc2ccc(C(=O)/C=C/c3cc(OC)c(OC)c(OC)c3)cc2)nnc1-c1ccc(Cl)cc1", "growth": "28.3% (inactive)"}, {"smiles": "O=C(Nc1cc(Nc2ncccc2-c2ncnc3nc[nH]c23)ccc1F)c1cc(C(F)(F)F)cc(C(F)(F)F)c1", "growth": "-45.1% (active)"}, {"smiles": "O=C(O)c1cc(N=Nc2ccc(-c3ccc(N=Nc4c(S(=O)(=O)O)cc5ccc(Nc6ccccc6)cc5c4O)cc3)cc2)ccc1O", "growth": "96.4% (inactive)"}, {"smiles": "O=C(CCc1nnco1)c1nc2ccc([N+](=O)[O-])cc2[nH]1", "growth": "96.1% (inactive)"}, {"smiles": "COc1cccc(C(=O)OCCn2nc3c4c(cccc42)C(=O)c2ccccc2-3)c1O", "growth": "20.5% (inactive)"}]}]}
